High-throughput results: PubChem BioAssay, National Center for Advancing Translational Sciences (NCATS)
Shown is part of a subset that was picked to be rich in hits.
ERK EGF block: EGF-driven ERK pathway inhibition; HEK293-V1b, EGF-stimulated phospho-ERK AlphaScreen; Potency, µM (highest dose often 11.5 µM), inactives show at the highest dose activity change, negative = inhibition, hits mostly inhibitors; 130,000 compounds, 0.41% hits; AID 1454;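 further: potency means the concentration at half of the fitted maximal effect; plate controls were stimulated vehicle wells for no effect and unstimulated vehicle basal for full effect; nearly all actives have a fitted effect of over 55% in size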
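Cell line HEK293 (stable V1b), low serum overnight. Pretreatment: compound 30 min, 37C. EGF 25 nM, 5 min. Detection: SureFire AlphaScreen, 5 h RT. AC50 via standard Hill equation.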
ERK pERK EGF: confirmation of ERK pathway inhibitors under EGF stimulation | Potency, µM (series often up to 57.5 µM), inactives show top-dose activity change, negative = inhibition, hits mostly inhibitors | shares compounds with ERK EGF block | 60 compounds, 60% hits | HEK293 EGF-stimulated ERK phosphorylation, AlphaScreen
c-Raf inh: ERK pathway inhibitors follow-up: human c-Raf kinase inhibition. shares compounds with ERK EGF block. c-Raf kinase inhibition, homogeneous biochemical assay. activity change, negative = inhibition, % at 76.9 µM. 70 tested, under 10 active. AID 1728
Target sequence (P04049 whole entry, looked up): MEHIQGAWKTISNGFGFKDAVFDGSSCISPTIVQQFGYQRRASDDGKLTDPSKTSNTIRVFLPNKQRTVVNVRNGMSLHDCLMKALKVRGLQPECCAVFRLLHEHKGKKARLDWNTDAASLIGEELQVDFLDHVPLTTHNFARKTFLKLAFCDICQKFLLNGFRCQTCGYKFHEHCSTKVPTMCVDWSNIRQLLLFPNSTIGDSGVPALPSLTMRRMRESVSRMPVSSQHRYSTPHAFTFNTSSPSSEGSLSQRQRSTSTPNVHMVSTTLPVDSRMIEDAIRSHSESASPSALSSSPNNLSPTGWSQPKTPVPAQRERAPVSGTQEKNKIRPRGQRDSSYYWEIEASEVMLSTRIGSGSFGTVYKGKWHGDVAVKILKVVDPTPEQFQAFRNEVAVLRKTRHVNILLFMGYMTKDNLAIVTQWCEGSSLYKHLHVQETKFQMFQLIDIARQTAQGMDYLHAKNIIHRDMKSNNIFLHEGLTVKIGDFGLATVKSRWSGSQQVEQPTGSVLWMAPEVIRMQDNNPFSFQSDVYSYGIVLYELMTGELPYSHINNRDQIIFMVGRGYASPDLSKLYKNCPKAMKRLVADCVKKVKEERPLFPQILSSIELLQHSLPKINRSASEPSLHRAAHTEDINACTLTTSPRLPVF
MEK inh: blocks human MEK1 kinase activity in ERK pathway follow-up | Potency, µM (top dose mostly 76.9 µM), without a hit: at the top dose activity change, negative = inhibition, actives largely listed as inhibitors | shares compounds with ERK EGF block | 70 tested, under 10 active | homogeneous MEK kinase activity assay, ERK pathway
Numbers without * were called inactive; ? = inconclusive; / = no result shown; [ ] = remark or other dose. The call rests on the fitted dose curve; in most records, active means well fitted curve in the direction sought with a large enough effect; inconclusive means small, poorly fitted or top-dose-only effect, or another doubt; inactive means no such curve, though single readings can be large; an effect the other way counts as inactive or inconclusive.

SMILES | ERK EGF block | others
CC(C)OCCCNC(=S)NNC(=O)C(c1ccccc1)c1ccccc1 | -20%
Brc1ccc2ncc(Br)cc2c1 | 3%
CC1=NN(c2ccccc2)C(=O)/C1=C/c1c(O)n(-c2ccc(F)cc2)[nH]c1=O | 0%
O=S(=O)(Nc1cccc(-c2nc3cccnc3s2)c1)c1ccc2c(c1)CCCC2 | -10%
C=CCN1C(=O)S/C(=C\c2ccc3c(c2)n(C)c(=O)n3C)C1=O | -1%
CCCn1c(-c2ccc(F)cc2)nc2c(NC3CC4CCC(C3)N4C)nc(C)nc21 (stereo not given) | 1%
O=C(O)c1ccc(NC2=Nc3cccc4cccc2c34)cc1 | 4%[57.5 µM]
N#CC(C#N)=C1C=CC=CN1/C(=C\c1ccco1)C(=O)c1ccc(Br)cc1 | 7.9µM* | ERK pERK EGF=16µM*;c-Raf inh=?;MEK inh=-23%
C=C[C@](C)(O)CCC1C(=C)CC(OC(C)=O)C2C(C)(C)CCCC12C (stereo not given in full) | 41%
C/C(=N\NC(=O)c1cc(-c2cccs2)nc2ccccc12)c1ccccn1 | 14%
C[C@H](Cc1ccccc1)Nc1ncnc2c1ncn2[C@@H]1O[C@H](CO)[C@H](O)[C@H]1O | 1%
O=C(NCCO)c1cccc2c1-c1ccccc1C2=O | -3%
C=CCn1c(SCC(=O)Nc2ncc(Cc3ccc(C)c(Cl)c3)s2)nnc1-c1ccncc1 | -14%
CCCN1C(=O)/C(=C2\SC(=S)N(c3c(C)n(C)n(-c4ccccc4)c3=O)C2=O)c2ccccc21 | -7%[57.5 µM]
COCCN(C(=S)Nc1cc(C)cc(C)c1)C(C)c1cccnc1 (stereo not given) | 8%
Cc1ccc(/C=N/N2CCN(c3ccccc3)CC2)cc1 | 0%
COc1ccc(C(=O)c2ccc(Cl)c([N+](=O)[O-])c2)cc1 | 8.9µM* | ERK pERK EGF=16µM*;c-Raf inh=?;MEK inh=-8%
CN(C)c1nc(-c2ccoc2)nc2ccccc12 | 27%
CC1(C(=O)Nc2cccc(S(=O)(=O)N3CCOCC3)c2)Cc2ccccc2C(=O)O1 (stereo not given) | -3%
COc1ccc(C(=O)Nc2nc(-c3cccs3)c(NC(C)=O)s2)cc1 | 1%
Cc1ccc(NC(=S)NC2CCN(Cc3ccccc3)CC2)c(C)c1 | 3%
CCCOc1ccc(/C=N/Nc2ccccc2[N+](=O)[O-])c(O)c1 | ? | ERK pERK EGF=?;c-Raf inh=?;MEK inh=-3%
O=C1NCCN1c1ncc([N+](=O)[O-])s1 | -3%[25.7 µM]
COc1ccc(S(=O)CC(=O)Nc2ccc(Cl)cc2Cl)cc1 (stereo not given) | -13%
Cc1ccc(NNc2c(C)nc3ccccc3nc2=O)cc1 | / | ERK pERK EGF=8.9µM*;c-Raf inh=-6;MEK inh=24%
CCCN1C(=O)/C(=C2/C=Cc3ccccc3N2CC)SC1=S | 5.6µM* | ERK pERK EGF=10µM*;c-Raf inh=-8;MEK inh=-2%
